Screens as filed in PubChem BioAssay.
DAX1 inh-1: inhibitors of DAX1 repression of SF-1 activated StAR promoter | HEK293T StAR-luciferase reporter, SF-1/DAX-1 repression relief | inhibition, % at 6.8 µM | 370,000 tested, 1.1% active;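 active means inhibition above the mean over all tested compounds plus 3 SD, cut at about 3.6% in these data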;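 further: higher inhibition means more luminescence from relief of DAX-1 repression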
NR1D1 modulator: Rev-erb alpha (human) modulation; Rev-erbα–FITC-DNA binding, fluorescence polarization, 90 min; activity, % at 10 µM; P20393; AID 1259318; 370,000 tested, 0.79% active;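 active means activity above about 14%, limit read from the data; passing the limit was not always enough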
hgDAF-12 ag: hgDAF-12 agonism, primary luciferase screen; HEK293 GAL4-hgDAF12 UAS-luciferase reporter, agonist luminescence; normalized to butyrate control; activation, % at 6.8 µM; 370,000 tested, 1.8% active; AID 687014;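 active means activation above a cutoff set at the mean of all screened compounds plus 3 SD, cut at about 10% in these data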
ssDAF12 agonist: S. stercoralis DAF-12 activation, primary screen; HEK293 ssDAF-12/GRIP1 lit1-tk-luc reporter, luminescence; % of 3 µM dafachronic acid response; activation, % at 6.8 µM; 370,000 tested, 1% active;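 active means activation above the mean over all tested compounds plus 3 SD, cut at about 0.9% in these data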
DAX1 inh-2: inhibits human nuclear receptor DAX1; AID 504766; 340,000 tested, 0.99% active; P51843; inhibition, % at 6.75 µM; HEK293 Gal4-DAX1 luciferase reporter, luminescence;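 active means inhibition above the mean over all tested compounds plus 3 SD, cut at about 4.2% in these data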;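 further: inhibition shows as a rise in luminescence from relieved DAX1 repression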
Target sequence (P51843 207-470 limits assumed): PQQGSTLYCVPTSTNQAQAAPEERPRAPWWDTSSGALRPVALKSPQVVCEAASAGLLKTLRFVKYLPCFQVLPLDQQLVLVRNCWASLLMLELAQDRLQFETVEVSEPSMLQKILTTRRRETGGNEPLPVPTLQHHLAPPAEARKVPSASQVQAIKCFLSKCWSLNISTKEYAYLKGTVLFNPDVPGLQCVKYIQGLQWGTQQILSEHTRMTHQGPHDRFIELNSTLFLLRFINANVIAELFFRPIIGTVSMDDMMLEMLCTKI
hcDAF12 agonist: activators of H. contortus DAF-12 nuclear receptor; HEK293 hcDAF-12 lit1-tk-luc reporter, luminescence; 0% DMSO, 100% Δ7-dafachronic acid; activation, % at 6.8 µM; 370,000 tested, 1.4% active; AID 652067;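 active means activation above the mean of all tested compounds plus 3 SD, cut at about 5.5% in these data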
hgDAF12 ag: confirmation of H. glycines DAF-12 agonists; shares compounds with hgDAF-12 ag; HEK293 GAL4-hgDAF12 luciferase reporter, agonist mode; percent of butyrate response; activation, % at 6.8 µM; 3,300 tested, 80% active;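 active means mean activation over triplicate wells above the hit cutoff derived from the earlier primary screen, cut at about 11% in these data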
LXR ag 2: activates human LXR-beta, counter-screen for DAF-12 agonists. HEK293 Gal4-LXR luciferase reporter, 24 h. activation, % at 6.8 µM. shares compounds with hgDAF-12 ag. AID 743051. 3,300 tested, under 10 active;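 active means mean activation of the triplicate above a set limit carried over from the primary screen, none filed active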
A number is an active result; - = inactive; . = no result shown. Sampled rows, rich in hits. Any-hit rate of the full collection: about 4.8%.

SMILES	DAX1 inh-1	NR1D1 modulator	hgDAF-12 ag	ssDAF12 agonist	DAX1 inh-2	hcDAF12 agonist	hgDAF12 ag	LXR ag 2
Cc1ccn2c(=O)nc(SCC(=O)c3ccc(Cl)cc3)nc2c1	-	-	-	-	-	-	.	.
COc1ccc(OC)c(S(=O)(=O)n2c(CN3CCOCC3)nc3ccccc32)c1	-	-	-	-	.	-	.	.
O=C(/C=C/c1cccc(F)c1)Nc1nccs1	-	-	14.8	-	-	-	14.7	-
C/C(=N\NC(=O)c1csc(C)c1C)c1ccc(C)s1	-	-	13	-	-	-	11	-
CCCCN(C)C(=O)CSc1nnc(-c2cccnc2)n1C1CCCCC1	-	-	-	-	.	-	.	.
Cc1ccc(C(=O)Nc2nnc(-c3ccco3)o2)cc1C	-	-	14	1.1	-	-	-	-
Cc1cc(C)cc(OCC(=O)NNC(=O)c2ccccn2)c1	-	-	-	-	-	-	.	.
COc1cc(OC)cc(-c2nc(-c3cc4cc(C)ccc4nc3OC)no2)c1	-	-	-	-	-	-	.	.
CCOC(=O)C1=CC[C@H]2c3c(c4ccccc4n3C)C(=O)C1N2Cc1ccccc1	-	-	-	-	-	-	.	.
CC(=O)Nc1cccc(NC(=O)c2ccc(COc3ccccc3)cc2)c1	-	-	13	-	-	-	17	-
CCCCN1CC(COCc2ccccc2)Oc2cccc(N3CCCCC3)c2S1(=O)=O (stereo not drawn)	-	-	-	-	.	-	.	.
CCCCCCCCN1C(=O)[C@@H](CC(=O)NCc2ccc(OC)c(OC)c2)C[C@@]2(C(=O)OC)C1=C[C@H](COCc1ccccc1)O[C@@H]2C	-	-	-	-	.	-	.	.
CC(=O)Nc1ccc(/C(N=Nc2ccccc2)=N/N=C(N)N)cc1	-	-	13	1.6	4.5	-	16	-
CC(=O)Nc1ccc(Nc2cc(C)nc3c(-c4ccccc4)cnn23)cc1	-	-	-	-	-	-	.	.
COc1cc(Cl)ccc1OCc1cc(C(=O)N2CCN(C)C(=O)[C@@H]2C)no1	-	-	14.5	-	-	5.8	13.0	-
COC(=O)c1ccc(C=NNC(=O)c2cc(-c3ccc(C)c(C)c3)n[nH]2)cc1	-	-	-	-	.	-	.	.
CC(C)C[C@@H]1COc2cc(Br)ccc2S(=O)(=O)N1Cc1cn(Cc2ccco2)nn1	-	-	-	-	.	-	.	.
Cc1occc1C(=O)Nc1ccc2c(c1)CCC2	3.9	-	15	-	-	-	15	-
COc1ccc(NC(=O)C2=Cc3cccc(OC)c3OC2)cc1	-	-	15	-	-	-	-	-
COc1ccccc1N1CCN(C(=O)c2cc3ccccc3[nH]2)CC1	-	-	-	-	-	-	.	.
CCS(=O)(=O)N1CCC(N2CCC(C)CC2)CC1	-	-	-	-	-	-	.	.
Cc1csc(SCc2nnc(-c3ccc(Cl)cc3)o2)n1	-	-	-	-	-	-	.	.
O=C(N/N=C/c1cccc(O)c1)c1ccccc1O	-	-	16	-	-	-	-	-
c1c2c(cc3sc(N4CCOCC4)nc13)OCO2	-	-	15.6	-	-	6.0	13.4	-
COC(=O)c1sccc1-c1ccc(C(=O)Nc2ccccc2)o1	-	-	13.3	-	-	-	12.5	-
SMILES	DAX1 inh-1	NR1D1 modulator	hgDAF-12 ag	ssDAF12 agonist	DAX1 inh-2	hcDAF12 agonist	hgDAF12 ag	LXR ag 2
Cc1nn(Cc2c(F)c(F)c(F)c(F)c2F)c(C)c1NC(=O)c1cccc(COc2ccc(Cl)cc2)c1	-	-	15.0	-	-	-	-	-
O=C(CSc1nc2ccccc2nc1N1CCCC1)Nc1ccc(Cl)cc1	-	-	-	-	-	-	.	.
C[C@@H]1C=CCCO[C@]12C(=O)N(Cc1ccc(Br)cc1)c1ccccc12	-	-	-	-	.	-	.	.
CC(=O)Oc1ccc(-c2csc(Nc3ccccn3)n2)cc1	3.9	-	16	-	-	-	14	-
C[C@@H]1COc2cc(Br)ccc2S(=O)(=O)N1Cc1cn(Cc2ccc(Cl)cc2)nn1	-	-	-	-	.	-	.	.
Cc1cc(C)cc(C(=O)OCCCN(C)C2CN(Cc3cn(Cc4ccccc4C(F)(F)F)nn3)S(=O)(=O)C2)c1 (stereo not drawn)	-	-	-	-	.	-	.	.
CCCC12CN3CCN(CC(C3)/C1=N\NC(=O)c1ccc(F)cc1)C2	-	-	13.3	-	-	-	-	-
C(=N\Nc1nnnn1-c1ccccc1)/c1ccncc1	-	-	-	-	-	-	.	.
O=C(NCCc1ccccc1Cl)[C@@H]1CCCN1C(=O)[C@H](Cc1cccnc1)NC(=O)N1CCOCC1	-	-	-	-	.	-	.	.
O=C(Nc1nccs1)C(Br)C(Br)c1ccccc1 (stereo not drawn)	-	-	15.8	-	-	6.4	19.4	-
CC(C)=CC(=O)Nc1ccc(Cl)cc1	-	-	19	1.7	-	-	12	-
CC(C)C(=O)Nc1nc2cc3c(cc2s1)OCCO3	-	-	13.3	-	-	-	-	-
CCOC(=O)N1CCN(C(=O)C[C@H]2C[C@@]3(C(=O)OC)C(=C[C@H](COCc4ccccc4)O[C@@H]3C)N(CCC3=CCCCC3)C2=O)CC1	-	-	-	-	.	-	.	.
COc1ccc(NC(=S)NC(=NS(=O)(=O)c2ccc(Cl)cc2)c2ccccc2)cc1	-	-	13	-	-	-	-	-
COC(=O)c1ccc(COc2cc(O)c3c(c2)OC(C)(C)CC3=O)cc1	-	-	-	-	-	-	.	.
Cc1ccc(-c2nc3ccccc3s2)cc1NC(=S)NC(=O)c1cccc2ccccc12	-	-	17	-	4.4	6.0	12	-
Cc1ccc(C(=O)NCCc2ccc(F)cc2)s1	-	-	17.1	-	-	-	17.1	-
COc1ccc(C(=O)Nc2ccc([N+](=O)[O-])cn2)c(OC)c1	-	-	18.7	-	-	-	19.7	-
COc1ccc(N2CCN(C(=O)c3ccc4nc(N5CCCCC5)sc4c3)CC2)cc1	-	-	-	-	-	-	.	.
C/C(=N\NC(=O)c1ccc(O)cc1)c1ccc2c(c1)Nc1ccccc1S2	-	-	-	-	-	-	.	.
C/C(=N\NC(=O)c1nn(C)cc1Br)c1cccc(NC(=O)c2ccncc2)c1	-	-	17.9	-	-	-	-	-
O=C(Nc1ccc2c(c1)OCO2)OC1CCC12CCCCC2 (stereo not drawn)	-	-	15.4	-	.	-	13.4	-
CCOc1cccc(-c2nn3c(-c4cccc(C)c4)nnc3s2)c1	-	-	-	-	.	-	.	.
C=CCN=C1NC(c2ccccc2C(F)(F)F)C(C(=O)OC)=C(C)N1Cc1ccc(C(F)(F)F)cc1 (stereo not drawn)	-	-	-	-	.	-	.	.
COc1ccc(C(=O)N2CCN(c3ncnc4c(-c5ccccc5)nsc34)CC2)cc1	-	-	-	-	-	-	.	.
O=C(OCc1ccccn1)c1ccc(COc2ccc3ccccc3c2)o1	-	-	14.4	-	-	-	10.8	-
